Assay outcomes (PubChem BioAssay)
CF NFkB inh = blocks PAF-induced NF-kB reporter in cystic fibrosis cells. 0.86% of 360,000 active. inhibition, % at 5 µM. KKLEB NF-kB-GFP reporter, GFP fluorescence overnight;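 active = at least 50% inhibition at 5 µM, scaled per plate between neutral and stimulator controls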;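 also: PAF is a Pseudomonas aeruginosa culture filtrate used as stimulus; plate controls were PAF-stimulated DMSO wells for no effect and unstimulated DMSO wells for full effect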
HIF-2a block = blocks HIF-2a reporter activity; 0.72% of 360,000 active; 786-0 RCC cells HIF-2a reporter, luciferase luminescence, overnight; inhibition, % at 18.8 µM;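 active = inhibition of the luminescence signal of 40% or more relative to plate controls, in a single-dose primary screen at 18.75 µM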
TRPM1 prom inh = inhibitors of MITF-driven TRPM1 promoter in melanoma cells; SK-MEL-5 TRPM1 promoter luciferase, 24 h; inhibition, % at 12.5 µM; 0.83% of 330,000 active;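 active = mean inhibition across replicates of 60% or more, whatever share of single replicates reaches that level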
Peg3 prom inh = Peg3 promoter activity inhibition; HeLa PEG-Prom luciferase reporter, luminescence, overnight; 1.7% of 360,000 active; AID 588405; inhibition, % at 20 µM;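 active = inhibition of at least 50% at 20 µM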
CHOP inh = CHOP inhibition in unfolded protein response | CHO-K1 CHOP-promoter luciferase, tunicamycin-induced, 15-18 h | inhibition, % at 10 µM | 3.8% of 220,000 active | AID 2732;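 active = compounds that reduced the stress-induced luciferase reporter signal by more than about 70% of percent inhibition, limit read from the data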;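 also: 0% = tunicamycin plus vehicle and 100% = wells without tunicamycin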
KKLEB tox = CF airway cell cytotoxicity counter-screen; KKLEB CF airway cells viability, ATPlite luminescence, overnight; active compounds read low; cells stimulated with P. aeruginosa culture filtrate; activity change (cytotoxicity), % at 5 µM; 0.36% of 360,000 active; AID 602141;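 active = corrected activity change at or below -50% at 5 µM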
CHOP confirm = confirmation of CHOP induction inhibitors | inhibition, % at 10 µM | shares compounds with CHOP inh | 45% of 2,100 active | CHO-CHOP promoter luciferase reporter, tunicamycin-induced, luminescence;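 active = mean of three repeat readings of reporter signal inhibition above a set limit, cut at about 70% in these data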;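 also: 0% = tunicamycin plus vehicle and 100% = wells lacking tunicamycin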
Active calls of the source: *; . = no result shown. Sampled rows, rich in hits. Any-hit rate of the full collection: about 4.3%.

SMILES	CF NFkB inh	HIF-2a block	TRPM1 prom inh	Peg3 prom inh	CHOP inh	KKLEB tox	CHOP confirm
C=CCOC(=O)C1=C(C)NC(SCC(=O)Nc2nccs2)=C(C#N)C1c1cccs1 (configuration not stated)	12.0	16.0	6.4	49.9	98.7*	-3.1	42.1
Cc1ccc(C(=O)NC(Cc2cccc(C(F)(F)F)c2)C(=O)O)cc1 (configuration not stated)	-3.1	-6.2	-7.5	-16.5	.	3.1	.
CCOc1ccc(/C=C2\SC(=O)N(c3ccc(O)cc3)C2=O)cc1OC	.	.	.	.	105.0*	.	15.1
O=C(NCCC(=O)N1CCCC1)c1ccccc1Cl	2.5	-29.9	-13.1	-26.6	.	7.4	.
CN(C)S(=O)(=O)c1ccc(C(=O)Nc2nnc(SCc3cccc4ccccc34)s2)cc1	10.0	17.5	16.5	7.7	103.2*	-7.9	10.8
CC/C(=N/Nc1cccc(C)c1)c1cnnc(SC)n1	55.3*	8.6	-2.3	36.8	96.9*	-51.5*	-70.6
CC(C)=CCC[C@H](C)CC1Cc2[nH]c(=S)[nH]c(=O)c2C(c2ccc(Cl)cc2)O1 (some centres not stated)	.	-10.7	.	.	.	.	.
Cc1ccc2cc3c(N)[nH]nc3nc2c1	-0.7	-31.6	15.0	-36.0	-3.4	1.2	.
O=C(/C=C/c1ccc(-c2ccccc2)o1)c1ccccc1	-0.6	-308.4	-33.3	2.4	97.6*	-8.4	-27.4
Nc1ccc(C(=O)Nc2nc3ccccc3s2)cc1	-43.3	-171.7	-5.9	-274.5	18.4	2.3	.
CC(C)Oc1cc(NC(=O)CS(=O)CC(=O)N(C)C)c(Cl)cc1Cl (configuration not stated)	-4.4	5.6	1.2	0.5	14.4	5.2	.
Cc1oc(=O)c(NC(=O)c2ccccc2)cc1C(N)=O	5.0	3.7	5.9	2.5	-1.6	-2.8	.
CCOC(=O)c1sc(NC(=S)NC(=O)c2ccccc2Cl)c(C(=O)OCC)c1C	16.4	-21.9	-0.2	-1.9	-1.1	-10.8	.
N#Cc1c(NCCN)nc(-c2ccccc2)c2c1CCCC2	21.2	24.4	-2.0	66.5*	108.5*	-7.3	59.2
CC(=O)Oc1cc2oc(=O)c3c(c2cc1Cl)CCC3	15.6	-3.5	4.1	-10.6	99.2*	1.6	6.2
COc1ccc(C2C(C#N)=C(C)NC(C)=C2C(=O)OC(C)C)c(OC)c1 (configuration not stated)	-20.4	14.5	-8.9	5.1	-12.0	-14.1	.
CC1(c2ccc(OC(F)F)cc2)NC(=O)N(/N=C/c2c(O)ccc3ccccc23)C1=O (configuration not stated)	12.3	8.3	8.2	10.2	100.7*	9.1	95.8*
COc1ccc(CNc2oc(-c3cccc4ccccc34)nc2C#N)cc1	3.0	-22.3	3.5	0.8	96.6*	0.5	97.6*
CCCC(=O)N1N=C(c2ccccc2)CC1c1cn(C)c2ccccc12 (configuration not stated)	-2.7	-50.7	7.6	-15.3	105.2*	3.7	9.4
Cc1cc(NC(=O)CSc2ccc(-c3nc4cc(C)c(C)cc4[nH]3)cn2)no1	35.6	-143.5	27.1	-100.2	104.0*	-45.2	15.3
Cc1ccc(O)c(C(=O)CC(=O)c2cccc(F)c2)c1	6.3	-167.5	6.3	-174.0	108.1*	-0.7	53.4
CN(C)C(CNC(=O)C1CCN(C(=O)/C=C/c2ccccc2)CC1)c1ccccc1 (configuration not stated)	-0.7	-106.2	-37.2	-107.4	.	4.7	.
C=CCOC(=O)C1=C(C)NC(SCC(=O)Nc2nccs2)=C(C#N)C1c1ccc(Cl)cc1 (configuration not stated)	6.4	9.8	-2.3	12.3	105.8*	-17.4	132.4*
Cc1ccc(-c2[nH]ncc2/C=N/n2c(COc3ccccc3C)nc3ccccc3c2=O)cc1	-18.1	-4.2	-13.2	23.1	100.1*	-6.2	4.5
CC1CCCC(NC(=O)COC(=O)c2cc(S(=O)(=O)N3CCOCC3)ccc2F)C1C (configuration not stated)	25.1	6.3	.	3.3	.	-12.0	.
SMILES	CF NFkB inh	HIF-2a block	TRPM1 prom inh	Peg3 prom inh	CHOP inh	KKLEB tox	CHOP confirm
Cc1ccc(-c2nn(-c3ccccc3)cc2/C=N/NC(=O)c2ccc(Br)o2)cc1	-14.0	-95.0	-51.6	-122.0	104.2*	9.1	120.9*
COc1ccc(CCNC(=O)c2nnn(-c3ccc4c(c3)OCCO4)c2N)cc1OC	9.1	51.2*	40.5	-132.3	96.8*	-3.4	83.6*
S=C(Nc1ccc(Br)cc1Cl)N1CCCC1	7.3	-240.6	-84.6	-165.4	.	3.3	.
Cc1ccc(Cl)cc1N1CCN(C(=O)Cn2ncn3cccc3c2=O)CC1	-4.2	6.6	0.6	9.9	.	-2.0	.
O=C(Cc1csc(Nc2nc(=S)[nH]c3ccccc23)n1)N1CCN(c2cccc(Cl)c2)CC1	49.7	-2.0	77.6*	81.7*	102.8*	-36.6	37.7
O=[N+]([O-])c1cccc(-c2csc(N/N=C/c3cccc(O)c3)n2)c1	40.4	-274.8	-32.8	101.8*	106.4*	11.0	5.7
Cc1ccc(O)c(NC(=O)CSc2ccc(Cl)cc2)c1	16.1	-5.4	8.5	-32.2	1.0	4.2	.
COC(=O)c1ccc(C#Cc2ccccc2)o1	-16.2	-159.7	-28.4	-95.7	-2.1	-4.0	.
Cc1ccc2sc(N(CCCN(C)C)C(=O)c3nc4ccccc4s3)nc2c1C	-4.7	-18.3	34.4	33.2	103.5*	3.4	95.9*
O=C1CC(N2CCC(c3nc4ccccc4o3)CC2)C(=O)N1c1ccc(F)cc1 (configuration not stated)	15.5	9.9	0.9	1.6	3.9	-9.0	.
CC#CC(=O)N1CCC(CCC(=O)N(C)Cc2ccccc2)CC1	-0.8	4.5	-2.9	-2.0	.	4.4	.
CC(C)(C)c1cc(CN2CCCC(O)C2)c(O)c(C(C)(C)C)c1 (configuration not stated)	17.8	28.3	14.9	12.6	107.2*	7.4	108.7*
O=Cc1cccc(OC(=O)c2ccc(Cl)cc2Cl)c1	.	.	.	.	100.9*	.	10.2
Cc1cc(Cl)ccc1OCc1n[nH]c(=S)n1C1CCCCC1	-0.8	9.3	4.0	7.2	102.9*	10.2	119.2*
COCCSc1nnc(NC(=O)CCS(=O)(=O)c2ccccc2)s1	12.2	-18.7	1.8	5.3	.	-9.6	.
O=C(Nc1ccccc1)Nc1nc(-c2ccc(F)cc2)cs1	-39.0	-114.7	-12.8	-56.8	105.9*	3.9	8.2
COc1ccccc1NS(=O)(=O)c1cccc(NC(=O)Nc2cccc(Cl)c2)c1	17.8	12.9	13.3	48.4	101.4*	-7.9	51.4
COc1ccc(-c2nc(NC(=O)Cn3ccc(C(F)(F)F)n3)sc2C)cc1	5.4	16.2	1.7	-1.8	103.3*	-7.3	73.6*
Cc1ccc(-n2ncc(C(=O)Nc3cc(Cl)ccc3Cl)c2C2CCNCC2)cc1	39.7	-0.1	5.3	-9.9	-13.4	-17.3	.
O=C(c1cccc(S(=O)(=O)N2CCc3ccccc32)c1)N1CCCC(C(F)(F)F)C1 (configuration not stated)	10.7	0.3	16.1	10.8	.	9.2	.
